Calls of active or inactive are those of the source. Where a call stands in place of a potency, no number is given. The call rests on the fitted dose curve. Positions of bridges follow the written chain, without caps; N, C: chain ends. Non-standard residues stand in square brackets, D forms with d. Residues, ends and D or L forms follow the SMILES beside them. *: point of attachment. Dab(CH2SO3H) = N[C@@H](CCNCS(=O)(=O)O)C(=O)O; X3 = CC[C@@H](C)CCCCC(=O)*; Dab = NCC[C@H](N)C(=O)O
tested on: not listed separately; assay: qHTS assay to identify small molecule antagonists of the estrogen receptor alpha (ER-alpha) signaling pathway - cell viability counter screen (AID 743074); conditions: ERalpha-bla HEK293 viability, CellTiter-Glo luminescence, 18 h; series mostly up to 69.4 µM;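 further: HEK293 cells carrying ER-alpha-UAS-bla reporter stimulated with 17beta-estradiol; nearly all actives have a fitted effect of over 45% in size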
Potency means the concentration at half of the fitted maximal effect.

Compound	Potency
CC[C@H]1OC(=O)[C@H](C)C(=O)[C@H](C)[C@@H](O[C@@H]2O[C@H](C)C[C@H](N(C)C)[C@H]2O)[C@](C)(OC)C[C@@H](C)C(=O)[C@H](C)[C@H]2N(CCCCn3cnc(-c4cccnc4)c3)C(=O)O[C@]12C	inactive
O=P(O)(O)OP(=O)(O)OP(=O)(O)O	inactive
NC[C@@H]1CC[C@@H](N)[C@@H](O[C@H]2[C@H](O)[C@@H](O[C@H]3O[C@H](CO)[C@@H](O)[C@H](N)[C@H]3O)[C@H](N)C[C@@H]2N)O1	inactive
CC(=O)OCC(=O)[C@@]1(O)CC[C@H]2[C@@H]3CCC4=CC(=O)CC[C@]4(C)C3=CC[C@@]21C	inactive
COc1c(Br)cc(Br)c(C)c1Br	inactive
CC12CCC(C[N+](C)(CCC[N+](C)(C)C)C1)C2(C)C (centres undefined)	inactive
O=C1c2c(O)cccc2[C@H]([C@@H]2O[C@H](CO)[C@@H](O)[C@H](O)[C@H]2O)c2cc(CO)cc(O)c21	inactive
NCC(O)CC(=O)O (centres undefined)	inactive
CCOc1ccc(S(=O)(=O)O)c2cccnc12	inactive
CC12CCC(C1)C(C)(C)C2=O (centres undefined)	inactive
CN1C(=O)C[C@@H](C(=O)N[C@@H](Cc2cnc[nH]2)C(=O)N2CCC[C@H]2C(N)=O)NC1=O	inactive
NC[C@H]1O[C@H](O[C@H]2[C@H](O)[C@@H](O[C@H]3O[C@H](CO)[C@@H](O)[C@H](N)[C@H]3O)[C@H](N)C[C@@H]2N)[C@H](N)C[C@@H]1O	inactive
NCC[C@H](O)C(=O)N[C@@H]1C[C@H](N)[C@@H](O[C@H]2O[C@H](CN)CC[C@H]2N)[C@H](O)[C@H]1O[C@H]1O[C@H](CO)[C@@H](O)[C@H](N)[C@H]1O	inactive
CC1(C)S[C@@H]2[C@H](NC(=O)[C@@H](NC(=O)N3CCNC3=O)c3ccccc3)C(=O)N2[C@H]1C(=O)O	inactive
C=CC[N@@+]12CC[C@@]34c5ccccc5N5/C=C6/[C@H]7C[C@H]8[C@@]9(CC[N@@+]8(CC=C)C/C7=C/CO)c7ccccc7N(/C=C(/[C@@H](C[C@@H]31)/C(=C\CO)C2)[C@H]54)[C@@H]69	inactive
CC(C)Cc1ccc([C@H](C)C(=O)O)cc1	inactive
COc1cc2c(cc1OC)[C@@H](Cc1cc(OC)c(OC)c(OC)c1)[N+](C)(CCCOC(=O)CC/C=C/CCC(=O)OCCC[N+]1(C)CCc3cc(OC)c(OC)cc3[C@H]1Cc1cc(OC)c(OC)c(OC)c1)CC2 (some centres undefined)	inactive
FC(F)(F)C(F)(F)C(F)(F)C(F)(F)C(F)(F)F	inactive
COc1ccc(/C=N/NC(=O)c2ccncc2)c(C(=O)O)c1OC	inactive
C[C@]12O[C@H](C[C@]1(O)CO)n1c3ccccc3c3c4c(c5c6ccccc6n2c5c31)CNC4=O	21.3 µM (active)
CC[N+](CC)(CC)CCC(O)(c1ccccc1)C1CCCCC1 (centres undefined)	inactive
CC(C)c1ncc([N+](=O)[O-])n1C	inactive
CC[C@H](C)C(=O)O[C@H]1CCC=C2C=C[C@H](C)[C@H](CC[C@@H]3C[C@@H](O)CC(=O)O3)[C@H]21	inactive
CN(C)CCc1c[nH]c2ccc(Cn3cncn3)cc12	inactive
C/C=C/C1=C(C(=O)O)N2C(=O)[C@@H](NC(=O)[C@H](N)c3ccc(O)cc3)[C@H]2SC1	inactive
O=C1C2CC3CC1CC(O)(C3)C2	inactive
COC(=O)C[C@](O)(CCCC(C)(C)O)C(=O)O[C@@H]1C(OC)=CC23CCCN2CCc2cc4c(cc2[C@H]13)OCO4 (some centres undefined)	inactive
CC[C@@H](C)CCCCC(=O)N[C@@H](CCNCS(=O)(=O)O)C(=O)N[C@H](C(=O)N[C@@H](CCNCS(=O)(=O)O)C(=O)N[C@H]1CCNC(=O)[C@H]([C@@H](C)O)NC(=O)[C@H](CCNCS(=O)(=O)O)NC(=O)[C@H](CCNCS(=O)(=O)O)NC(=O)[C@H](CC(C)C)NC(=O)[C@@H](CC(C)C)NC(=O)[C@H](CCNCS(=O)(=O)O)NC1=O)[C@@H](C)O (X3-[Dab(CH2SO3H)]T[Dab(CH2SO3H)][Dab][Dab(CH2SO3H)][dL]L[Dab(CH2SO3H)][Dab(CH2SO3H)]T; lactam 4-C)	inactive
CCC(NC(C)C)C(O)c1ccc(O)c(O)c1 (centres undefined)	inactive
CCCCCCCCCC[N+](C)(CCCCCCCCCC)CCC[Si](OC)(OC)OC	49 µM (active)

target: Estrogen receptor (Homo sapiens) (UniProt P03372); assay: qHTS assay to identify small molecule agonists of the estrogen receptor alpha (ER-alpha) signaling pathway (AID 743075); conditions: HEK293 ER-alpha-UAS-bla, beta-lactamase FRET ratio, 18 h; series mostly up to 70.1 µM;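 further: HEK293 GripTite cells with ER-alpha and UAS-driven beta-lactamase reporter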
Sequence (P03372 whole entry, looked up): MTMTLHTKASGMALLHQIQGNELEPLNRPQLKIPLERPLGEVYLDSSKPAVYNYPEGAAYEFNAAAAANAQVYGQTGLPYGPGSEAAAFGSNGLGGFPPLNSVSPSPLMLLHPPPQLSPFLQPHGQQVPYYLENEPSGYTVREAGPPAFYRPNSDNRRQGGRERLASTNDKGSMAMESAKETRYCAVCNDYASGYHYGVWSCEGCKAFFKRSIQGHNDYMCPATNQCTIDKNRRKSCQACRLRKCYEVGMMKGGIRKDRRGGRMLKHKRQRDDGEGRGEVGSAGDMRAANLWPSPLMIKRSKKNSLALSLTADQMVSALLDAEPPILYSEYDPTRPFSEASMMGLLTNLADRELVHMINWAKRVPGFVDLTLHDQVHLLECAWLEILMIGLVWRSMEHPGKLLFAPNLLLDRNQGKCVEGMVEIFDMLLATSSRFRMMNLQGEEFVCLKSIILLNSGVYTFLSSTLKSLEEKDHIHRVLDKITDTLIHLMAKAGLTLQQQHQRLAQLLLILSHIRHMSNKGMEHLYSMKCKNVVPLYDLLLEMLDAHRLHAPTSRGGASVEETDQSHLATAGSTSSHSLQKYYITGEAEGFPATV

Compound	Potency
CC[C@H]1OC(=O)[C@H](C)C(=O)[C@H](C)[C@@H](O[C@@H]2O[C@H](C)C[C@H](N(C)C)[C@H]2O)[C@](C)(OC)C[C@@H](C)C(=O)[C@H](C)[C@H]2N(CCCCn3cnc(-c4cccnc4)c3)C(=O)O[C@]12C	inactive
COc1cccc2c1[C@@H]1CN(CCCCn3c(=O)[nH]c4c(sc5ncc(-c6ccccc6)nc54)c3=O)C[C@@H]1CO2	inactive
O=P(O)(O)OP(=O)(O)OP(=O)(O)O	inactive
NC[C@@H]1CC[C@@H](N)[C@@H](O[C@H]2[C@H](O)[C@@H](O[C@H]3O[C@H](CO)[C@@H](O)[C@H](N)[C@H]3O)[C@H](N)C[C@@H]2N)O1	inactive
CC(=O)OCC(=O)[C@@]1(O)CC[C@H]2[C@@H]3CCC4=CC(=O)CC[C@]4(C)C3=CC[C@@]21C	inactive
CN1CCN(CCCN2c3ccccc3Sc3ccc(Cl)cc32)CC1	inactive
CC12CCC(C[N+](C)(CCC[N+](C)(C)C)C1)C2(C)C (centres undefined)	inactive
O=C1c2c(O)cccc2[C@H]([C@@H]2O[C@H](CO)[C@@H](O)[C@H](O)[C@H]2O)c2cc(CO)cc(O)c21	inactive
NCC(O)CC(=O)O (centres undefined)	inactive
CCOc1ccc(S(=O)(=O)O)c2cccnc12	23.9 µM [inconclusive] (active)
CC12CCC(C1)C(C)(C)C2=O (centres undefined)	inactive
CN1C(=O)C[C@@H](C(=O)N[C@@H](Cc2cnc[nH]2)C(=O)N2CCC[C@H]2C(N)=O)NC1=O	inactive
NC[C@H]1O[C@H](O[C@H]2[C@H](O)[C@@H](O[C@H]3O[C@H](CO)[C@@H](O)[C@H](N)[C@H]3O)[C@H](N)C[C@@H]2N)[C@H](N)C[C@@H]1O	inactive
CC1(C)S[C@@H]2[C@H](NC(=O)[C@@H](NC(=O)N3CCNC3=O)c3ccccc3)C(=O)N2[C@H]1C(=O)O	inactive
CC(C)Cc1ccc([C@H](C)C(=O)O)cc1	inactive
FC(F)(F)C(F)(F)C(F)(F)C(F)(F)C(F)(F)F	inactive
COc1ccc(/C=N/NC(=O)c2ccncc2)c(C(=O)O)c1OC	inactive
Cc1cc(-c2ccc(N=Nc3ccc4c(S(=O)(=O)O)cc(S(=O)(=O)O)c(N)c4c3O)c(C)c2)ccc1N=Nc1ccc2c(S(=O)(=O)O)cc(S(=O)(=O)O)c(N)c2c1O	inactive
CC[C@H](C)C(=O)O[C@H]1CCC=C2C=C[C@H](C)[C@H](CC[C@@H]3C[C@@H](O)CC(=O)O3)[C@H]21	inactive
C/C=C/C1=C(C(=O)O)N2C(=O)[C@@H](NC(=O)[C@H](N)c3ccc(O)cc3)[C@H]2SC1	inactive
O=C1C2CC3CC1CC(O)(C3)C2	inactive
COC(=O)C[C@](O)(CCCC(C)(C)O)C(=O)O[C@@H]1C(OC)=CC23CCCN2CCc2cc4c(cc2[C@H]13)OCO4 (some centres undefined)	inactive
CC[C@@H](C)CCCCC(=O)N[C@@H](CCNCS(=O)(=O)O)C(=O)N[C@H](C(=O)N[C@@H](CCNCS(=O)(=O)O)C(=O)N[C@H]1CCNC(=O)[C@H]([C@@H](C)O)NC(=O)[C@H](CCNCS(=O)(=O)O)NC(=O)[C@H](CCNCS(=O)(=O)O)NC(=O)[C@H](CC(C)C)NC(=O)[C@@H](CC(C)C)NC(=O)[C@H](CCNCS(=O)(=O)O)NC1=O)[C@@H](C)O (X3-[Dab(CH2SO3H)]T[Dab(CH2SO3H)][Dab][Dab(CH2SO3H)][dL]L[Dab(CH2SO3H)][Dab(CH2SO3H)]T; lactam 4-C)	inactive
O=C1CCC(c2ccc(-n3ccnc3)cc2)=NN1	inactive

From PubChem BioAssay (Tox21)
